Results from the supplement of paper PMC11417369.
± gives the standard deviation of the averaged measurements. In all, about 25,000 sequences were measured (“ln(normalized median fluorescence intensity)”: median about 8.6, highest 2% from about 10 on). The entries come from a sample that favours the highest values as a whole.

The sequences below were run on PfAP2-EXP AP2 domain (GST-tagged) (assay: gcPBM binding intensity (ln(normalized median fluorescence intensity)); higher = stronger DNA binding).
Outline: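 Each value is the highest Masliner-normalised natural-log median intensity across replicate spots of either orientation of a probe. The probes were primer-extended double-stranded 36-bp intergenic genomic sequences on an Agilent 4 × 180k array, alongside negative controls, exposed for 1 h to GST-tagged P. falciparum DNA-binding domains expressed in E. coli. Bound protein was picked up with Alexa488 anti-GST antibody and scanned at 488 nm.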

Sequence | gcPBM binding intensity (ln)
ACCCTATATGTAACTACACACCGCATATTGTTTACT [CACACA_site3071] | 9.19 ± 0.43
ATTATTTTAATAAAACGTACAAAATATAAATCAAAA [XGTACX_site3770] | 8.73 ± 0.45
TATAAATATAAATATACACACATATATATATATATA [CACACA_site1678] | 9.99 ± 0.4
CAATATAAAATAAAATGTACTTGTAGTAAAGGGATA [XGTACX_site1452] | 8.79 ± 0.35
ATTTTGATAACCGTACGTACATATATATATATATAT [XGTACX_site6605] | 10.3 ± 0.35
TACATATATTATTGCACACATATAAAATACCCCCAA [CACACA_site3895] | 9.55 ± 0.52
AAGAATATAATCTTCACACATATATATATATATATA [CACACA_site5927] | 10.2 ± 0.33
CAAGAAACAGTGATACGTACACATATATATATATAT [XGTACX_site3229] | 10.2 ± 0.32
ATATATATATATATAAAGTGAAGTATGAGGGAAATA [XGTACX_negctrl_site497] | 10.1 ± 0.3
ATATTATGTCTACATAAACACACATATATATAAAAA [CACACA_site7976] | 8.62 ± 0.48
CAAAATTAATAAGTCACACACACATATATAATATAT [CACACA_site798] | 8.73 ± 0.45
ATATATATAATATATTGTACATATAATATATATATA [XGTACX_site4792] | 9.24 ± 0.042
TATTTTTTTTTTTTTTTTTTTTTAAAACATATCAAT [CACACA_negctrl_site925] | 7.95 ± 0.64
ATTTTTTATGAAAATAAACACACGATTTATTATATA [CACACA_site1312] | 8.14 ± 0.33
ATATATATATATATATGTACATATTATTAATAATAT [XGTACX_site6667] | 10.2 ± 0.35
AAGCATCCTACTGATTGTACATATATATATATATAT [XGTACX_site2150] | 10.2 ± 0.3
AAATATAATAACGAACGTACTTATTATAATTTGTAA [XGTACX_site2342] | 8.32 ± 0.25
TTTTTTTTTTTTTTTTTTTTCATTCAATTATATTTA [CACACA_negctrl_site712] | 8.04 ± 0.33
AGTATACATATATATACACACATATATATATATATA [CACACA_site300] | 10.2 ± 0.34
TTTTTGTTTTTGTTTTGTACTCATACATACTATCAT [XGTACX_site4210] | 8.99 ± 0.44
TATATATATAGACACACACACACATATATATATATA [CACACA_site9366] | 10.1 ± 0.42
CCTATAATAAATAATACACACATATTGTAAATATAT [CACACA_site7496] | 8.46 ± 0.53
ATTTAAAAAAAAACGGAATTTTTTTTTTTTTTAAAG [XGTACX_negctrl_site91] | 8.06 ± 0.51

Sequence | gcPBM binding intensity (ln)
TTTGTAACTTCTTTCACACATATATATATATATATA [CACACA_site5603] | 10.3 ± 0.47
AAAAAAAAAAAAATCACACATATGTATTTATATATA [CACACA_site5790] | 8.21 ± 0.46
TGCAAATTTAACAAAAAAAAAAAAAAAAAAAAAAAA [GTGCAC_negctrl_site64] | 7.88 ± 0.45
AAAAAAAACGGACACACACACATACCCATACATACA [CACACA_site5574] | 8.78 ± 0.49
AATCCACAAAGACACACACACACATATATATATATA [CACACA_site1269] | 10.2 ± 0.35
GGGGAAAAAAAAAAAGGAAAAAGAAAAAAAAAAAAA [GTGCAC_negctrl_site489] | 8.38 ± 0.39
ATATTTTGTTATGAAACACACACATATATATATATA [CACACA_site9216] | 10.1 ± 0.16
TTTTTTTATTATTAAAGTACTAAAAAATGAAAACTG [XGTACX_site6758] | 8.26 ± 0.18
ATAAAAAAAGGACACACACACATATATTTATTTATA [CACACA_site7438] | 8.66 ± 0.52
GTACATACATAAAACACACACATATATATATATATA [CACACA_site1826] | 10.2 ± 0.75
TAAATAAAAAAACACACACACATATATATATATATA [CACACA_site2269] | 10.2 ± 0.25
ATATATATATATATATGTACATATTTTTGTTTGATG [XGTACX_site51] | 10.2 ± 0.81
GTAAGTTGTGCATTCACACACATATAAATATAAATA [CACACA_site7536] | 8.66 ± 0.24
ATGGGACATATATATACACACATATATATATATATA [CACACA_site1202] | 10 ± 0.21
AGTATACTCGGACACACACACACATATATATATATA [CACACA_site5031] | 10.3 ± 0.2
AACCACATACATATAACACACATATACAATATATAT [CACACA_site8607] | 8.55 ± 0.45
TTATTAAATGAAAAATGTACATATAAATGATTATAT [XGTACX_site2788] | 8.51 ± 0.25
AAAAAAAAAATATGTACACACATATAAAATACATAA [CACACA_site6869] | 8.56 ± 0.3
AAAAAACACGGACACACACACATATACATACATACA [CACACA_site5470] | 9.07 ± 0.3
GTAATTTTGAGATGATGTACATATTTTTTCCTTGTC [XGTACX_site4103] | 8.78 ± 0.47
TATAATAATACGTATTGTACTATTAGGTTAATTCGT [XGTACX_site264] | 8.34 ± 0.33
TTTATTTTTTGTGGCACACAGAAGAAACAAGAACAA [CACACA_site1696] | 9.12 ± 0.35
TTTTTTTTTTTTTTGGGTACATAATAATAACAAGTG [XGTACX_site1034] | 8.28 ± 0.32

Sequence | gcPBM binding intensity (ln)
TATACAGATGGACACACACACATATATATATATATA [CACACA_site5272] | 10.2 ± 0.3
ATGCAAATGTGCATCACACACACTAATGGGTATGTA [CACACA_site2893] | 8.39 ± 0.38
AATAAATAGATATATACACACATATATGTGTACATA [CACACA_site7476] | 8.37 ± 0.29
ATATTATCATTTTTTTTAATGGAAAAAAAAAAAAAA [CACACA_negctrl_site1298] | 8.2 ± 0.61
TACAAATATATATGCACACACATATATGTATATGTG [CACACA_site3075] | 8.65 ± 0.26
TTTCAAAAATGAGTTACACACACACCGATATATATA [CACACA_site5263] | 8.79 ± 0.61
AAATAAAAAGGGTGCACACAAAAATATATATATATA [CACACA_site1728] | 10.5 ± 0.6
AAGGTTTTGGGTTTTAATTAATTTAATATGATTATA [XGTACX_negctrl_site147] | 8.46 ± 0.59
AGAAATAAGAAATATACACACATATAAATATAAATA [CACACA_site7342] | 8.52 ± 0.55
CCTTAATATTTTTGAAGTACATATTTATTTTACAAG [XGTACX_site3049] | 8.31 ± 0.33
GAAGATTTATCTTGCACACGCAAAAAAAAAAAAAAA [CACACA_site154] | 8.4 ± 0.27
AGTTTATAGTGATATTGTACATATATATATATATAT [XGTACX_site572] | 10.2 ± 0.66
ATTTTATTTATATACACACACATATATATATTATAT [CACACA_site822] | 8.77 ± 0.44
TTATGTTCTTTAAAACCACACACCCCCCAACCCCCC [CACACA_site8742] | 10.9 ± 0.29
TATATATATTATATATGTACATATTATATATATATA [XGTACX_site7300] | 9.46 ± 0.17
ATATATATATTAAATACACACATTTTTGATTAGGTT [CACACA_site3119] | 9.405 ± 0.078
AATAAATATAAATACACACCCATATATATATATATA [CACACA_site5436] | 10.2 ± 0.35
AAATAAATAAATATACGTACATATATATAATATATA [XGTACX_site5124] | 8.52 ± 0.15
AAAAAAAAAAAAAAAGTGCATATATAAATATTGTAT [GTGCAC_site9459] | 8.62 ± 0.3
TATTTGTTGTGAGTCACACATATATATATATATATA [CACACA_site4240] | 10.3 ± 0.42
ATTTTAAATTAAATTACACACTACGAATAATATATT [CACACA_site4016] | 8.43 ± 0.42
TTTTCATATATTTATTGTACATATTACATATATAAT [XGTACX_site2425] | 8.71 ± 0.23
CAAAATTGACATGACGCACACAAGTGTAGATATTTT [CACACA_site1250] | 8.57 ± 0.4

Sequence | gcPBM binding intensity (ln)
ATATATATATATATATGTACATAAACATATATATAT [XGTACX_site1064] | 10.2 ± 0.21
TTTTTTTTTTTTTTTGCACACAGGGTGTAGGACAAG [CACACA_site2842] | 8.6
ATAAAATTATATTTTGCATGCAGGCCTTTTTCTTAA [TGCATGCA_site1030] | 9.94 ± 0.14
TCATTTTATTTTTTCACACACACATATATATATATA [CACACA_site3333] | 10.1 ± 0.33
GAATATTAAACAAACACACACACATATATATATATA [CACACA_site3382] | 10.1 ± 0.32
TTTTTTTTTCGCTTTTGTACACATTTTATAGAACAG [XGTACX_site2416] | 8.87 ± 0.46
AAAAAAAAGGAAAATAAAAATAAAAAAAAATAATAA [XGTACX_negctrl_site601] | 8.53 ± 0.52
GGAAAAGGTATCCGTTCACACATAAATGGATACCAT [CACACA_site5072] | 8.31 ± 0.4
ATTGCGTGATAATAATGTACAAAAAGTAATTTATAT [XGTACX_site8339] | 8.48 ± 0.45
ATATATATATATATATGTACATATATACATATATGT [XGTACX_site1521] | 10 ± 0.49
CATGTATTTTATATTACACACTAATATTATAGATAT [CACACA_site6819] | 8.27 ± 0.28
ATATGTTTTTTTTTTTTTTTTTAATTTGTCATAAAT [CACACA_negctrl_site1208] | 8.35 ± 0.49
GTTACATACATATACACACACATATATATATATATA [CACACA_site901] | 9.99 ± 0.35
TCGAACATTAACATAACACACATATAGATTTATATA [CACACA_site7380] | 8.29 ± 0.42
AAAAGGATTTTTTATACACACACTAACTAATGTATA [CACACA_site2356] | 8.23 ± 0.43
CTTTTTTTTTTGGGGGTGCATGCAAGACATATATTT [GTGCAC_site9660] | 10.51 ± 0.028
ATTACATGCAATATATGTACGTAATATATATATATA [XGTACX_site2300] | 9.91 ± 0.38
TATATTCTTTTAAACAGTACACACACACATATATAT [XGTACX_site1701] | 8.96 ± 0.44
ATATATATATATATATGTACATATTATTCTCATTGT [XGTACX_site6259] | 9.88 ± 0.28
AAATTAAATGTAAGCACACATAAATTATACGCATAT [CACACA_site3335] | 8.6 ± 0.38
ATATATATATATATATGTACATATATATATTATATT [XGTACX_site6303] | 10 ± 0.62
